From PubChem BioAssay (NCATS)
Results filed as inconclusive are left out. A call without a number means that no potency is given here. Calls of active or inactive are those of the source. Calls follow the shape of the dose curve; as a rule, active = well fitted curve in the direction sought with a large enough effect; inconclusive = small, poorly fitted or top-dose-only effect, or another doubt; inactive = no such curve, though single readings can be large; an effect the other way counts as inactive or inconclusive.

Tests used:
[1] = system: Zika virus NS2B-NS3 protease (unlinked complex); assay: Primary screen GU Rhodamine qHTS for Zika virus inhibitors: Unlinked NS2B-NS3 protease assay (AID 1347159); also: nearly all actives have a fitted effect of over 60% in size
How it was run: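 Noncovalent NS2B hydrophilic domain–NS3 protease domain complex (25 nM) preincubated 15 min at room temperature with compounds (up to 114 microM) in 10 mM Tris-HCl pH 8.0, 0.01% Tween 20; 1.5 microM Rhodamine110 substrate added, fluorescence change over 15 min fitted to Hill equation.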

[2] = system: Zika virus NS2B-NS3 protease (linked construct); assay: Primary screen NINDS Rhodamine qHTS for Zika virus inhibitors (AID 1347160); also: nearly all actives have a fitted effect of over 55% in size
How it was run: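 Purified linked NS2B-NS3 protease (NS2B hydrophilic domain joined to NS3 protease by flexible linker), 25 nM in 10 mM Tris-HCl pH 8.0, 0.01% Tween 20. Compounds titrated, 15 min preincubation at room temperature; 1.5 microM Rhodamine110 substrate, FITC fluorescence change over 15 min.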

[3] = system: Zika virus NS2B-NS3 protease (linked construct); assay: 384 well plate NINDS Rhodamine confirmatory qHTS for Zika virus inhibitors (AID 1347164);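 also: fluorescence from protease cleavage of Ac-LKRR-rhodamine 110 substrate; top concentration of the series differs between compounds; nearly all actives have a fitted effect of over 65% in size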
How it was run: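 Linked protease at a final 5 nM, 30 nM or 60 nM was preincubated ~15 min with compounds, then given 10 microM Ac-LKRR-Rhodamine 110. Fluorescence (ex 485/em 538 nm) after 25 min in the dark at room temperature.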

[4] = Vero cells viability qHTS for Zika virus inhibitors (AID 1347167)
How it was run: (§1)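 Compounds were tested in concentration series on cells grown in DMEM containing 4% FBS. After 24 to 48 hours, cellular ATP was measured by luminescence with CellTiter Glo.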

[5] = HepG2 cells viability qHTS for Zika virus inhibitors (AID 1347168)
How it was run: as §1

[6] = OV-KATE Cancer Cell Toxicity qHTS against the NCATS CANVASS Library (AID 1347345); conditions: OV-KATE cells viability, CellTiter-Glo luminescence, 72 h; also: potency is read from the fitted curve at half-maximal effect
How it was run: (§2)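 In this cytotoxicity screen, 1000 cells per well rested 4 hours, then received compound (11 concentrations) for a 72-hour incubation; an ATP-dependent luminescent signal (CellTiter-Glo) was the endpoint.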

[7] = HPAF-II Cancer Cell Toxicity qHTS against the NCATS CANVASS Library (AID 1347346); conditions: HPAF-II viability, CellTiter-Glo ATP luminescence, 72 h; also: potency is read from the fitted curve at half-maximal effect; nearly all actives have a fitted effect of over 55% in size
How it was run: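 HPAF-II cells were seeded at 1000 cells/well, allowed to settle for 4 h at 37 degrees C, then exposed to compounds in an 11-point series for 72 h. Viability was read by CellTiter-Glo luminescence.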

[8] = UWB1.289 Cancer Cell Toxicity qHTS against the NCATS CANVASS Library (AID 1347347); conditions: UWB1.289 viability, CellTiter-Glo luminescence, 72 h; also: potency is read from the fitted curve at half-maximal effect; nearly all actives have a fitted effect of over 60% in size
How it was run: as §2

[9] = OV-SAHO Cancer Cell Toxicity qHTS against the NCATS CANVASS Library (AID 1347348); conditions: OV-SAHO viability, CellTiter-Glo luminescence, 72 h; also: potency is read from the fitted curve at half-maximal effect; nearly all actives have a fitted effect of over 55% in size
How it was run: as §2

[10] = Panc-1005 Cancer Cell Toxicity qHTS against the NCATS CANVASS Library (AID 1347349); conditions: Panc-1005 viability, CellTiter-Glo luminescence, 72 h; also: potency is read from the fitted curve at half-maximal effect; nearly all actives have a fitted effect of over 60% in size
How it was run: as §2

[11] = U-118MG Cancer Cell Toxicity qHTS against the NCATS CANVASS Library (AID 1347351); conditions: U-118MG viability, CellTiter-Glo luminescence, 72 h; also: potency is read from the fitted curve at half-maximal effect
How it was run: as §2

[12] = Confirmatory screen NINDS Rhodamine qHTS for Zika virus inhibitors (AID 1347161);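 also: purified Zika NS2B-NS3 protease with linked NS2B cofactor domain and Rhodamine110 peptide substrate; series mostly up to about 110 µM; nearly all actives have a fitted effect of over 60% in size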
How it was run: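 In 10 mM Tris-HCl pH 8.0 containing 0.01% Tween 20, linked NS2B-NS3 protease (25 nM final) is exposed to test compounds for 15 min. Cleavage of 1.5 microM Rhodamine110 substrate is tracked by fluorescence over 15 min.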

[13] = Tertiary RLuc qRT-PCR qHTS assay for Zika virus inhibitors (AID 1347169); also: top concentration of the series differs between compounds; nearly all actives have a fitted effect of over 55% in size
How it was run: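 Vero cells (1,000 per well) plated overnight at 37 degrees C, treated with compound in DMSO, then infected with recombinant ZIKV-RLuc (Cambodian) at MOI 1-2 for 48-72 hrs. Live-cell Renilla luciferase substrate added; luminescence read after 1-1.5 hrs.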

What does the source list for `CNC(=O)c1cccc(-c2ccc3c(N4CCOC[C@@H]4C)nc(N4CCOC[C@@H]4C)nc3n2)c1`?
Potency [1]: inactive; Potency [2]: inactive

For `Cc1nc([C@](C)(O)CO)sc1-c1cnc(N)c(O[C@H](C)c2cc(F)ccc2-n2nccn2)c1`, which Potency [1] is on record?
Its Potency is “inactive”.

What about the Potency [2] of the same compound?
Its Potency is “inactive”.

With `C=C[C@H]1C(O[C@@H]2O[C@H](CO)[C@@H](O)[C@H](O)[C@H]2O)OC=C2C(=O)N3CCc4c([nH]c5ccccc45)C3CC21` (some centres undefined) as the compound, how does the Potency [1] read?
Its Potency is “inactive”.

What about the Potency [2] of the same compound?
Its Potency is “inactive”.

With `C[C@@H]1C[C@@H](O)[C@@]23CO[C@@H](O)[C@@H]2CCC[C@@H]3[C@@]12C[C@@H](c1ccoc1)OC2=O` as the compound, how does the Potency [1] read?
Its Potency is “inactive”.

What about the Potency [2] of the same compound?
Its Potency is “inactive”.

For `Nc1ncnc2c([C@@H]3N[C@H](CO)[C@@H](O)[C@H]3O)c[nH]c12`, which Potency [3] is on record?
Its Potency is “inactive”.

And the outcome [4]?
Its outcome is “inactive”.

What about the outcome [5] of the same compound?
Its outcome is “inactive”.

Which results are given for `C=C1C(=O)O[C@H]2[C@H]1CC/C(C)=C/CC[C@@]1(C)O[C@@H]21`?
Potency [6]: 6.66 µM (active); Potency [7]: 21.1 µM (active); Potency [8]: 11.8 µM (active); Potency [9]: 7.47 µM (active); Potency [10]: 6.68 µM (active); Potency [11]: 6.68 µM (active)

With `C/C=C/C1=CC2=C(CO1)C(=O)C(C)(O)C(OC(=O)c1c(C)cc(OC)cc1O)C2` (centres undefined) as the compound, how does the Potency [12] read?
Its Potency is “inactive”.

With `C=C1C(=O)O[C@H]2C1[C@H](OC(=O)/C(=C/CO)COC(=O)/C(C)=C/CO)CC(=C)[C@@H]1CC(=O)[C@@H](C)[C@@H]12` (some centres undefined) as the compound, how does the Potency [13] read?
Its Potency is “inactive”.
